Drawing on the supplement of paper PMC13380429, this text covers morphology score and SARS-CoV-2 infection rate for ten compounds.

Assay [1] has as its system Vero E6 infected with SARS-CoV-2. The assay is described as follows: morphology score (similarity to uninfected cells); higher = more like uninfected cells. The following applies: 24 h.
Assay [2] has the same test system. Kind of assay: SARS-CoV-2 infection rate relative to infected DMSO; higher = more infection, active = 60 or less. As to conditions: 24 h.

SMILES strings stand for the structures.

On to `COc1cc(/C=C/C(=O)N2CCN(CC(=O)N3CCCC3)CC2)cc(OC)c1OC` [cinepazide] (10 µM), for which the morphology score in assay [1] was -0.015. In addition, the SARS-CoV-2 infection rate in assay [2] is 108% (inactive).
On the same counts, the results for `CC(C)(O)C(Cl)(Cl)Cl` [chlorobutanol] (10 µM) are 0.123 and 106% (inactive).
Taken in the same sequence, the figures for `COc1cc(C(=S)N2CCOCC2)ccc1O` [vanitiolide] (10 µM) were 0.152 and 102% (inactive).
On the same counts, the results for `CO/N=C(\C(=O)N[C@@H]1C(=O)N2C(C(=O)O)=CCS[C@H]12)c1csc(N)n1` [ceftizoxim] (10 µM) are -0.0509 and 102% (inactive).
Regarding `Cc1cc(N2CCCCC2)nc2ccccc12` (10 µM), in assay [1], the morphology score was 0.282. The SARS-CoV-2 infection rate in assay [2] was 93% (inactive).
Taken in the same sequence, the figures for `Oc1cccc(O)c1` [resorcinol] (10 µM) were 0.0503 and 110% (inactive).
Taken in the same sequence, the figures for `CC(=O)N[C@@H](CS)C(=O)O` [acetylcysteine] (10 µM) were 0.183 and 95.5% (inactive).
In the case of `CCc1cc(Cl)c(OC)c(C(=O)NC[C@@H]2CCCN2CC)c1O` [eticlopride] (10 µM), the morphology score in assay [1] was found to be 0.426. The SARS-CoV-2 infection rate in assay [2] was 63.5% (inactive).
On the same counts, the results for `O=C1c2cccc(O)c2C(=O)c2c(O)cccc21` [dantron] (10 µM) are -0.0545 and 103% (inactive).
As for `CC(=O)c1ccc2c(c1)N(CCCN1CCC(CCO)CC1)c1ccccc1S2` [piperacetazine] (10 µM), the morphology score in assay [1] turned out to be 0.384. Besides, the SARS-CoV-2 infection rate in assay [2] is 75% (inactive).
